# Compound activity: PubChem BioAssay, National Center for Advancing Translational Sciences (NCATS)
# Most compounds without a hit are left out; they make up all but 12% or so of the library.
# HP1b chromo inh – HP1-beta chromodomain-methylated histone interaction inhibition; P83916; AlphaScreen HP1-beta / biotin-H3K9me3 peptide binding; Potency, µM (highest dose often 114 µM), without a hit: at the highest dose activity change, negative = inhibition, most hits filed as inhibitors; 390,000 tested, 0.56% active; AID 540317; note: potency is the fitted concentration of half-maximal effect; nearly all actives have a fitted effect of over 70% in size
#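 AlphaScreen: HP1-beta (50 nM) preformed 30 min with biotin-H3(1-18)K9me3 peptide (50 nM) in PBS pH 7.4, 0.01% Tween-20. Compound added for 30 min at RT, then streptavidin donor/nickel chelate acceptor beads (10 ug/mL) for 30 min.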
# BAZ2B inh – blocks human BAZ2B | 360,000 tested, 4.4% active | AlphaScreen BAZ2B-H3K14Ac peptide displacement | Potency, µM (series often up to 114 µM), for inactives: at the top dose activity change, negative = inhibition, most hits filed as inhibitors | Q9UIF8; note: potency is the fitted concentration of half-maximal effect; % is set by controls: 0 for no effect and ±100 for the full control effect; nearly all actives have a fitted effect of over 60% in size
#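 BAZ2B (50 nM) with biotin-H3(5-23)K14Ac peptide (50 nM) in PBS pH 7.4, 0.01% Tween-20, preformed 30 min, then compound 30 min at room temperature; top concentration 110uM. AlphaScreen streptavidin donor/nickel chelate acceptor beads (10 ug/mL final), 20 min dark, signal read.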
# G9a block – blocks human histone lysine methyltransferase G9a. Q96KQ7. G9a H3K9 monomethylation, AlphaScreen, 2 h. Potency, µM (doses to about 102 µM), for inactives: top-dose activity, negative = inhibition, actives largely listed as inhibitors. 350,000 tested, 8.8% active. AID 504332; note: potency is the fitted concentration of half-maximal effect; % is set by controls: 0 for no effect and ±100 for the full control effect; nearly all actives have a fitted effect of over 75% in size
#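 Chemiluminescent proximity detection of H3K9 monomethylation, read after 10 min bead incubation in the dark. Reaction: 20 nM G9a, 500 nM biotin-H3K9 peptide, 20 uM SAM cofactor, 2 h, room temperature, following 15 min enzyme-compound preincubation.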
# PLK1 PBD block – inhibitors of human PLK1 polo-box domain binding. P53350. Plk1 PBD binding of FITC phosphopeptide, fluorescence polarization. Potency, µM, for inactives: max response, negative = inhibition, actives largely listed as inhibitors. 360,000 tested, 2.8% active; note: potency is the fitted concentration of half-maximal effect; series mostly up to about 57 µM; % is set by controls: 0 for no effect and ±100 for the full control effect; nearly all actives have a fitted effect of over 65% in size
# JMJD2A Tudor inh – inhibitors of human JMJD2A Tudor domain. O75164. AlphaScreen JMJD2A-Tudor / H3K4me3 peptide binding. Potency, µM (top dose mostly 114 µM), for the others: top-dose activity change, negative = inhibition, hits mostly inhibitors. 390,000 tested, 4.4% active. AID 504339; note: potency is the fitted concentration of half-maximal effect; % is set by controls: 0 for no effect and ±100 for the full control effect; nearly all actives have a fitted effect of over 50% in size
# PI5P4Ka inh – PI5P4K alpha (human) kinase inhibition. PI5P4Kalpha enzyme, ADP-Glo luminescence, 60 min; active compounds read low. max response, %. 330,000 tested, 1.2% active; active = max response of -50% or lower; inconclusive = between -30% and -50%; inactive = -30% or higher; note: value at the top dose of about 77 µM; % is set by controls: 0 for no effect and ±100 for the full control effect
#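 ADP-Glo luminescence end-point read after a 60 min room-temperature kinase reaction of PI5P4Kalpha plus substrate, initiated with ATP at 5 microM final. Buffer: 0.038 M HEPES pH 7.4, EGTA, 0.1% CHAPS, 5% DMSO.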
# Numbers without * were called inactive; u = inconclusive; x = no result given; [ ] = dose if it differs, or a comment. Unless noted, calls come from the whole dose curve; as a rule, active = well fitted curve in the direction sought with a large enough effect; inconclusive = small, poorly fitted or top-dose-only effect, or another doubt; inactive = no such curve, though single readings can be large; an effect the other way counts as inactive or inconclusive.
SMILES,HP1b chromo inh,BAZ2B inh,G9a block,PLK1 PBD block,JMJD2A Tudor inh,PI5P4Ka inh
CCc1ccc(OCCCCn2c(CCNC(=O)C3CCCCC3)nc3ccccc32)cc1,28.1%[57 µM],x,x,x,-9.2%[57.1 µM],x
CNC(=O)COc1coc(CN2CCN(c3ccc(OC)cc3)CC2)cc1=O,17.0%,u,-12.6%[0.501 µM],-2.6%,-18.8%,-0.9
COc1cccc(C(=O)Oc2ccccc2/C=C\C(=O)c2cc3ccccc3o2)c1,5.7%,u,11.2µM*,-13.5%,-30.8%,2.5
Cc1cc(Nc2cccc(C(F)(F)F)c2)nc2ccc(NC(=O)c3ccc(N(C)C)cc3)cc12,33.0%,-17.5%,-21.0%[59 µM],x,-14.3%,x
C=CCn1c(SCC(=O)O)nc2sc(CC)cc2c1=O,14.2%,1.8%,x,-9.5%,-7.0%,7.0
Cc1[nH][nH]c(=O)c1C(c1ccc(-c2ccc(F)cc2)o1)c1c(C)[nH][nH]c1=O,2.1%,u,25.1µM*,23.8µM*,u,3.8
CCOC(=O)C1=CC[C@@H](c2ccccc2)N(S(=O)(=O)c2ccc(C)cc2)[C@@H]1C#N,x,x,x,15µM*,x,-1.1
CCc1cccc(C)c1Nc1nn2c(=O)c3ccccc3nc2s1,u,0.5%,7.08µM*,x,-20.3%,x
O=C(NCCc1ccccc1)c1ccc2c(c1)nc1n2CCOC1,12.9%[57 µM],2.6%,-0.6%[59 µM],x,-5.5%,x
Cc1cccc(NC(=S)NNC(=O)c2cc3c(s2)CCC(C)C3)c1C (stereo unspecified),-7.0%,11.5%,u,-19.8%,u,-0.3
COc1cc(NC(=O)C2=C(N3CCOCC3)/C(=C/c3ccc(Cl)cc3)CC2)cc(OC)c1OC,24.8%,8.7%,13.4%,-3.2%,-16.0%,0.1
Cc1[nH]c2ccccc2c1CN1CCc2ccccc2C1,-38.6%,u,12.6µM*,-4.2%,39.8µM*,x
CCNC(=S)N/N=C(\C)c1cccc(OC)c1,47.9%,-34.1%,-32.6%,-2.0%,-1.6%,0.0
COc1cccc2cc(C(=O)N3CCN(C45CC6CC(CC(C6)C4)C5)CC3)c(=O)oc12,-10.7%,-3.3%,u,26.7µM*,-18.3%[11.4 µM],1.8
O=C(Nc1cc(S(=O)(=O)N2CCOCC2)ccc1N1CCCCC1)c1cc(-c2ccccn2)nc2ccccc12,u,-31.3%,2.82µM*,4.23µM*,79.4µM*,u
Cc1ccc(N(CCC(=O)O)S(=O)(=O)c2ccc(C)cc2)cc1,40.0%,-6.1%,24.1%[59 µM],-2.1%,8.9%,2.0
Cc1cc(=O)n(C(C)C(=O)N2CCCc3ccccc32)c2c1c(C)nn2-c1ccccc1 (stereo unspecified),-15.5%,u,9.8%[59 µM],x,-15.0%,x
CCC(c1nnc(SCc2nc3ccccc3s2)n1Cc1ccccc1)N(C)C (stereo unspecified),16.9%,-26.3%,50.1µM*,-3.2%,-27.6%,8.1
Cc1ccc(NC(=O)C23CCC(C)(C(=O)[C@H]2Br)C3(C)C)cc1 (stereo partly specified),22.3%,2.6%,4.5%,-13.3%,-15.3%,3.3
O=C1/C(=C/c2ccco2)SC(=S)N1C1CCS(=O)(=O)C1 (stereo unspecified),-14.8%,50.1µM*,44.7µM*,-13.7%,u,u
COc1cccc(C(=O)NCCS(=O)(=O)N2CCC3(CC2)OCCO3)c1,31.6%,6.0%,15.8µM*,-1.5%,-3.4%,-1.4
COc1ccc(CN(Cc2ccccc2)C(C)=O)cc1COc1ccc(NC(C)=O)cc1,35.7%,x,x,x,-17.7%,x
CCOC(=O)C1=NNC(C(=O)c2ccc(OC)cc2)C1c1ccccc1 (stereo unspecified),23.2%,-3.3%,56.2µM*,-1.2%,-11.9%,1.4
Cc1cccc(NC(=O)N2CC(=O)Nc3sc4c(c3C2c2ccccc2)CCCC4)c1C (stereo unspecified),-6.7%,-12.9%,u,x,-17.5%,x
COc1ccc(OC)c(NC(=O)CC2SC(=Nc3ccc(F)cc3)N(CCC3=CCCCC3)C2=O)c1 (stereo unspecified),5.1%,u,50.1µM*,-3.3%,-24.2%,2.3
SMILES,HP1b chromo inh,BAZ2B inh,G9a block,PLK1 PBD block,JMJD2A Tudor inh,PI5P4Ka inh
CCOC(=O)NC1(Nc2ccc(Cl)cn2)Oc2ccccc2O1,x,u,6.31µM*,x,x,x
Cn1c(=O)c2c(nc(N3CCCCCC3)n2CC(O)COc2ccccc2)n(C)c1=O (stereo unspecified),u,-4.4%,10.1%[0.0925 µM],2.99µM*,u,u
CCCSc1nc2c(c(=O)[nH]c(=O)n2C)n1CC(O)COc1ccccc1 (stereo unspecified),-2.7%,2.1%,50.1µM*,-29.6%,-8.7%,1.6
C=CCCN(Cc1ccc(OC)cc1)S(=O)(=O)c1ccccc1Br,115.5%,x,x,x,55.2%,x
CC(=O)N1c2ccccc2CC1C(=O)NCc1cccc(Cl)c1 (stereo unspecified),25.5%,-0.3%,3.0%[59 µM],x,2.7%,x
CC(=O)n1c(=O)c2ccccc2c(=O)n1-c1ccccc1,29.9%,0.9%,-44.9%,13.4µM*,4.1%,u
Cc1ccc(NC(=O)N2CCN(S(=O)(=O)c3ccccc3)CC2)cc1,31.7%,-0.9%,8.6%,-5.4%,-11.3%[11.4 µM],-5.8
O=C(Nc1ccc(F)cc1)C(c1cccc(F)c1)N1CCN(c2ccncc2)CC1 (stereo unspecified),x,x,x,3.0%,x,-2.8
COc1ccc(-c2ccc(C(c3c(C)[nH][nH]c3=O)c3c(C)[nH][nH]c3=O)o2)c([N+](=O)[O-])c1,-12.5%,39.8µM*,3.98µM*,21.2µM*,u,-1.9
CSCCC1NC2(C(=O)Nc3c2ccc(Cl)c3C)[C@@H]2C(=O)N(C3CCCC3)C(=O)[C@H]12 (stereo partly specified),-16.1%,u,u,-11.8%,u,x
CCNc1nc(Cl)nc(-c2cn(-c3ccccc3)c3ccccc23)n1,41.0%,12.6%,70.8µM*,-0.6%,-9.2%,-8.3
CN(C)c1ccc(N=C/C=C2/N(C)c3ccccc3C2(C)C)cc1,u,20µM*,7.08µM*,9.3%,39.8µM*,5.7
O=[N+]([O-])c1cc(C=Nc2ccc3ccccc3c2)ccc1Br,50.1µM*,28.2µM*,10µM*,-10.2%,50.1µM*,5.6
CC(=O)Nc1ccc(S(=O)(=O)NCC(=O)NCCc2ccc(S(N)(=O)=O)cc2)cc1,1.0%,-13.4%,-12.2%,-11.5%,-11.8%,-3.6
O=C(CCCN1C(=O)/C(=C/c2ccco2)SC1=S)Nc1ccccc1C(=O)O,-17.3%,39.8µM*,x,u,89.1µM*,-81.7*
Cc1cc(OCC(=O)Nc2nc3c(s2)CCCC3)cc(C)c1Cl,-8.9%,-14.2%,u,x,-14.6%,x
CS(=O)(=O)N1CCC[C@@]2(CCN(Cc3ccccc3)C2)C1,x,x,-13.9%[12.7 µM],x,x,x
O=c1cc(CO)oc(C(Nc2ccccn2)c2ccc(F)cc2)c1O (stereo unspecified),u,-27.2%,-119.8%[12.7 µM],15µM*,39.8µM*,-3.4
CC(=O)c1ccc(NC2c3ncccc3C(=O)N2Cc2ccc(F)cc2)cc1 (stereo unspecified),13.5%,u,x,-4.4%,-8.3%,x
COc1cc(OC)c(NC(=O)CN(C)S(=O)(=O)c2ccc(-c3ccc(=O)[nH]n3)s2)cc1Cl,35.9%,-22.5%,x,-9.8%,7.8%,-3.4
